High-throughput results as filed in PubChem.
FLuc modulator: qHTS profiling assay for firefly luciferase inhibitor/activator using purifed enzyme and Km concentrations of substrates (counterscreen for miR-21 project) | Luciferin 4-monooxygenase (Photinus pyralis), P08659 | purified FLuc, Km substrates, luminescence inhibition | Potency, µM (doses to about 57.5 µM), without a hit: at the top dose activity change, negative = inhibition, most hits filed as inhibitors | 360,000 compounds, 6.9% hits;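 further: plate controls were vehicle for no effect and reference inhibitor for full effect; nearly all actives have a fitted effect of over 55% in size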
Target sequence (P08659 whole entry, looked up): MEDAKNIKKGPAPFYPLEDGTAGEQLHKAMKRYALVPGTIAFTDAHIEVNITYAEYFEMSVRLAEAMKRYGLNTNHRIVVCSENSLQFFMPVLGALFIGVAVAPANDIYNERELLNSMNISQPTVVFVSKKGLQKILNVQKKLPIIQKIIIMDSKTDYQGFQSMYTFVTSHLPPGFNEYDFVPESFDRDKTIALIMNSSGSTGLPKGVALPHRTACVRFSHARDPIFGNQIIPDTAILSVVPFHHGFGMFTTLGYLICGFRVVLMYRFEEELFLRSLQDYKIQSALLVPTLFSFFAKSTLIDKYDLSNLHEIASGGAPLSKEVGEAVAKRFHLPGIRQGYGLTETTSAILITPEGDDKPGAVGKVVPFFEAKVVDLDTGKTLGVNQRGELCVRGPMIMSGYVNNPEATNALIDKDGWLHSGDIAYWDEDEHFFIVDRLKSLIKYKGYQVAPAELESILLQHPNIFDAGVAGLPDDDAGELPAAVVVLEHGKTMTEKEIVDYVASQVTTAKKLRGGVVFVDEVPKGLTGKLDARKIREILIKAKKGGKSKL
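Biochemical qHTS of compounds, final roughly 60 µM downward over six points, against 10 nM purified firefly luciferase using Km concentrations of substrates (10 uM D-luciferin, 10 uM ATP) in Tris acetate pH 7.5 buffer; luminescence output.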
KinaseGlo FLuc: Counterscreen for Luciferase (Kinase-Glo TM) Inhibition | Luciferin 4-monooxygenase (Photuris pensylvanica), Q27757 | Kinase-Glo luciferase, ATP luminescence, 8 min | Potency, µM (titrated, usually from 38.3 µM), inactives show at the top dose activity change, negative = inhibition, usual class: inhibitors | 200,000 compounds, 0.28% hits; further: on the % scale 0 is the no-effect control and ±100 the full control effect; nearly all actives have a fitted effect of over 60% in size
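Compound is pinned into ATP-containing buffer (10 uM ATP, imidazole pH 7.2, 7 mM MgCl2). Kinase-Glo luciferase reagent is then added. Light output is recorded following an 8-min room-temperature incubation.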
SMN2 splice up: qHTS Assay for Enhancers of SMN2 Splice Variant Expression; HEK293 SMN2-luciferase splicing reporter, luminescence, 30-36 h; Potency, µM (titrated, usually from 46.1 µM), without a hit: at the top dose activity change, positive = activation, most hits filed as activators; AID 1458, 2008; 210,000 compounds, 2.8% hits; further: % of control where 0% means no effect; nearly all actives have a fitted effect of over 55% in size
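qHTS luciferase splicing reporter: luminescence rises when SMN2 exon 7 is included in transfected HEK293 cells. Compound exposure lasted 30-36 h at 37C, with 4.5 mM final sodium butyrate as control, followed by a ONE-Glo read.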
ELG1 genotoxic: qHTS screen for small molecules that induce genotoxicity in human embryonic kidney (HEK293T) cells expressing luciferase-tagged ELG1; HEK293T ELG1-luciferase reporter, luminescence, 16 h; Potency, µM (highest dose often 46 µM), without a hit: top-dose activity change, positive = activation, actives largely listed as activators; 330,000 compounds, 1.3% hits; AID 504466, 2011; further: % of control where 0% means no effect; nearly all actives have a fitted effect of over 60% in size
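Luminescence read-out: rising ELG1-luciferase signal, reflecting elevated ELG1 protein under genetic stress, flags genotoxic compounds. Cells were treated for 16 hr at 37 °C before ONE-Glo detection.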
Rab9 promoter act: qHTS Assay for Rab9 Promoter Activators | Huh7 Rab9 promoter-luciferase reporter, luminescence, 24 h | 320,000 compounds, 2.8% hits | Potency, µM (top dose mostly 9.22 µM), inactives show at the top dose activation, negative = inhibition, hits mostly activators | AID 485297, 2010; further: % of control where 0% means no effect; nearly all actives have a fitted effect of over 60% in size
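Promoter activation is measured as luciferase luminescence in Huh7 cells stably transfected with a Rab9 promoter–luciferase construct, following 24 h compound exposure at 37 °C and 10 min reagent incubation at ambient temperature.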
NPC1 prom act: qHTS Assay for NPC1 Promoter Activators | Huh7 NPC1 promoter luciferase reporter, 24 h | Potency, µM (titrated, usually from 9.22 µM), for inactives: at the top dose activation, most hits filed as activators | 320,000 compounds, 2.4% hits | AID 485313, 2010; further: % of control where 0% means no effect; nearly all actives have a fitted effect of over 60% in size
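NPC1 promoter–luciferase Huh7 cells; 24 h compound; luminescence.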
Numbers without * were called inactive; [ ] = another dose, or the depositor's remark. Most compounds without a hit are left out; they make up all but 7.5% or so of the library. The call rests on the fitted dose curve; in most records, active means well fitted curve in the direction sought with a large enough effect; inconclusive means small, poorly fitted or top-dose-only effect, or another doubt; inactive means no such curve, though single readings can be large; an effect the other way counts as inactive or inconclusive. Potency means the concentration at half of the fitted maximal effect.

How did O=C(Nc1cccc(Cl)c1)c1cnn2cccnc12 do in these assays?
FLuc modulator: 7.6µM*; KinaseGlo FLuc: -4%; SMN2 splice up: 10µM*; ELG1 genotoxic: inconclusive; Rab9 promoter act: 2µM*; NPC1 prom act: inconclusive

Results for COc1ccc(-n2ncc(C(C)NS(=O)(=O)c3cc(F)ccc3C)c2C)cc1 (configuration not stated) ?
FLuc modulator: 6%; ELG1 genotoxic: -6%; Rab9 promoter act: -2%; NPC1 prom act: 0%

Results for c1ccc(C2CCCN(Cc3nc(CC4CC4)no3)CC2)cc1 (configuration not stated) ?
FLuc modulator: 24µM*; KinaseGlo FLuc: -2%; SMN2 splice up: 5%; ELG1 genotoxic: 12%; Rab9 promoter act: 24%; NPC1 prom act: 11%

How did CCc1cc(=O)oc2cc(OC(=O)c3ccco3)ccc12 do in these assays?
FLuc modulator: -9%; ELG1 genotoxic: 1%; Rab9 promoter act: 0%; NPC1 prom act: 2%

How did NC(=O)c1cccnc1Nc1cccc([N+](=O)[O-])c1 do in these assays?
FLuc modulator: 15µM*; KinaseGlo FLuc: 1%; ELG1 genotoxic: inconclusive; Rab9 promoter act: 1.8µM*; NPC1 prom act: 4µM*

What do the screens show for `Cc1c(NC(=O)c2cccs2)cccc1NC(=O)c1cccs1`?
FLuc modulator: -6%; ELG1 genotoxic: 1%; Rab9 promoter act: -3%; NPC1 prom act: 5%

What do the screens show for `CCOC(=O)c1[nH]c(C)c(C(=O)Nc2ccccc2C)c1C`?
FLuc modulator: -6%; KinaseGlo FLuc: 3%; SMN2 splice up: 28%; ELG1 genotoxic: inconclusive; Rab9 promoter act: -32%; NPC1 prom act: -27%

Results for COc1cc(/C=C2\C(=O)ON=C2c2ccccc2)cc(Cl)c1O ?
FLuc modulator: 19µM*; KinaseGlo FLuc: -9%; SMN2 splice up: 7%; ELG1 genotoxic: 0%; Rab9 promoter act: -11%; NPC1 prom act: -6%

What do the screens show for `O=C(N/N=C/c1ccccn1)c1ccc2nc[nH]c2c1`?
FLuc modulator: inconclusive; ELG1 genotoxic: -12%; Rab9 promoter act: 3%; NPC1 prom act: 21%

Results for O=C(c1cc(-c2ccncc2)nc2ccc(Br)cc12)N1CCN(c2ccccn2)CC1 ?
FLuc modulator: 17µM*; KinaseGlo FLuc: 13%; SMN2 splice up: -28%

How did CCOc1ccc(-c2cc(CCCC(=O)Nc3cc(OC)ccc3OC)no2)cc1 do in these assays?
FLuc modulator: 6µM*; KinaseGlo FLuc: -1%; SMN2 splice up: -17%; ELG1 genotoxic: -9%; Rab9 promoter act: -4%; NPC1 prom act: -4%

How did COC(=O)/C=C1/SC(=NC(=O)c2ccc(F)cc2)NC1=O do in these assays?
FLuc modulator: -18%; ELG1 genotoxic: -3%; Rab9 promoter act: 19%; NPC1 prom act: 10%

How did COc1ccc(-n2nc(C(=O)NCC(=O)N3CCN(c4ccccc4F)CC3)c3ccccc3c2=O)cc1 do in these assays?
FLuc modulator: 0.34µM*; ELG1 genotoxic: 7%; Rab9 promoter act: inconclusive; NPC1 prom act: inconclusive

What do the screens show for `CC(C)(C)C1CCC(C(=O)Nc2nccs2)CC1` (configuration not stated)?
FLuc modulator: inconclusive; ELG1 genotoxic: -1%; Rab9 promoter act: 27%; NPC1 prom act: inconclusive

What do the screens show for `Cc1ccc(C)c(N2CCN(C(=O)c3ccc(NC(=O)c4nsc5ccccc45)cc3)CC2)c1`?
FLuc modulator: 17µM*

Results for CCN(C[C@H]1N[C@@](CC)(C(=O)OC)[C@H]2C(=O)N(C)C(=O)[C@@H]12)C(=O)Nc1ccc(C)cc1 ?
ELG1 genotoxic: 1%

Results for O=C(/C=C/c1ccoc1)c1ccccc1O ?
FLuc modulator: 9.5µM*; KinaseGlo FLuc: -5%; SMN2 splice up: -7%; ELG1 genotoxic: inconclusive; Rab9 promoter act: -3%; NPC1 prom act: -3%

How did CCOc1ccccc1NC(=O)COC(=O)c1c(CC)noc1C do in these assays?
FLuc modulator: 2%; ELG1 genotoxic: 0%; Rab9 promoter act: -3%; NPC1 prom act: -1%

How did Cc1cccc(NC(=O)c2snc3c(=O)[nH]cnc23)c1 do in these assays?
FLuc modulator: 0%; KinaseGlo FLuc: -5%; SMN2 splice up: -11%; ELG1 genotoxic: -2%; Rab9 promoter act: 3%; NPC1 prom act: -2%

What do the screens show for `Nc1c(C(=O)Nc2cccc(F)c2)nnn1-c1ccc2c(c1)OCCO2`?
FLuc modulator: 0.6µM*; ELG1 genotoxic: 0.65µM*; Rab9 promoter act: 0.32µM*; NPC1 prom act: 0.1µM*

What do the screens show for `COCCn1c(C)cc(C2=NNC(=Nc3ccccc3)SC2)c1C`?
FLuc modulator: 0.76µM*; KinaseGlo FLuc: -3%; SMN2 splice up: inconclusive; ELG1 genotoxic: inconclusive; Rab9 promoter act: 0.4µM*; NPC1 prom act: 0.35µM*

How did COc1ccc(-c2cn(Cc3ccc(C(=O)c4ccccc4)cc3)nn2)cc1 do in these assays?
FLuc modulator: 11µM*; ELG1 genotoxic: 18µM*; Rab9 promoter act: inconclusive; NPC1 prom act: inconclusive

What do the screens show for `COc1ccc(-n2nc(C(=O)Nc3ccc(C(C)=O)cc3)nc2-c2ccccc2)cc1`?
FLuc modulator: -3%

Results for CC#CC(=O)N1CCCC(Cc2cccc(OC)c2)(C(=O)OCC)C1 (configuration not stated) ?
FLuc modulator: 24µM*; ELG1 genotoxic: 16%; Rab9 promoter act: inconclusive; NPC1 prom act: inconclusive

How did Cc1cccc(-c2nnc(NC(=O)c3cccs3)s2)c1 do in these assays?
FLuc modulator: 7.6µM*; KinaseGlo FLuc: -3%; SMN2 splice up: inconclusive; ELG1 genotoxic: 10%; Rab9 promoter act: 20%; NPC1 prom act: 27%

Results for CCOC(=O)/C=C1\SCC(=O)N1CC(=O)Nc1cccc(F)c1 ?
FLuc modulator: 3%; KinaseGlo FLuc: 5%; SMN2 splice up: 9%; ELG1 genotoxic: 0%; Rab9 promoter act: 0%; NPC1 prom act: -1%

How did O=[N+]([O-])c1ccc(NNS(=O)(=O)c2cc(Cl)ccc2Cl)nc1 do in these assays?
FLuc modulator: 0%; ELG1 genotoxic: 1%; Rab9 promoter act: 0%; NPC1 prom act: 3%

Results for CC(=O)c1ccc(NC(=O)Nc2cccc3ccccc23)cc1 ?
FLuc modulator: inconclusive; ELG1 genotoxic: inconclusive; Rab9 promoter act: inconclusive; NPC1 prom act: 25%

Results for O=C(CCc1nnc(CCCCc2ccccc2)o1)NCCn1cccn1 ?
FLuc modulator: 4%; KinaseGlo FLuc: 0%; SMN2 splice up: 11%; ELG1 genotoxic: 0%; Rab9 promoter act: 1%; NPC1 prom act: -1%

What do the screens show for `CCn1c(SCc2ccc(C(=O)Nc3nccs3)cc2)nnc1-c1ccc(NC(C)=O)cc1`?
FLuc modulator: 11µM*; KinaseGlo FLuc: 1%; SMN2 splice up: 9%; ELG1 genotoxic: -3%; Rab9 promoter act: 5%; NPC1 prom act: 4%
